In the library only some 18% were active in any assay of this set; here they are far more common.
DT40 TDP1 no CPT – qHTS for Inhibitors of human tyrosyl-DNA phosphodiesterase 1 (TDP1): qHTS in cells in absence of CPT | 420,000 tested, 15% active | AID 686978, 2013 | DT40 Tdp1-/- hTDP1 cells, no CPT, ATP luminescence, 48 h | Potency, µM (highest dose often 46.2 µM), inactives show at the highest dose activity change, negative = growth inhibition, hits mostly inhibitors; further: nearly all actives have a fitted effect of over 55% in size
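Growth kinetics read by CellTiter-Glo luminescence after ≥48 hr at 37 °C. Cells: DT40 Tdp1-/- stably carrying human TDP1, 400 per well, compound exposure in the absence of CPT (DMSO vehicle).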
KAT2A inh – GCN5L2 (KAT2A) acetyltransferase inhibition. GCN5L2 HAT assay, ThioGlo1 CoA-SH fluorescence. Potency, µM (doses to about 58.9 µM), for the others: at the top dose activity change, negative = inhibition, hits mostly inhibitors. 390,000 tested, 0.21% active. AID 504327. Q92830
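Compounds, pin-transferred from DMSO stocks, meet 20nM GCN5L2 for 15 min before the reaction begins with H3(1-25) peptide (75uM) and acetyl-CoA (70uM). Thiol-reactive ThioGlo1 reports CoA release over 20 min at room temperature.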
TDP1 block – inhibitors of human tyrosyl-DNA phosphodiesterase TDP1; Q9NUW8; recombinant TDP1, AlphaScreen DNA substrate cleavage; Potency, µM (highest dose often 130 µM), inactives show top-dose activity change, negative = inhibition, most hits filed as inhibitors; 350,000 tested, 0.28% active; further: nearly all actives have a fitted effect of over 40% in size
Target sequence (Q9NUW8 whole entry, looked up): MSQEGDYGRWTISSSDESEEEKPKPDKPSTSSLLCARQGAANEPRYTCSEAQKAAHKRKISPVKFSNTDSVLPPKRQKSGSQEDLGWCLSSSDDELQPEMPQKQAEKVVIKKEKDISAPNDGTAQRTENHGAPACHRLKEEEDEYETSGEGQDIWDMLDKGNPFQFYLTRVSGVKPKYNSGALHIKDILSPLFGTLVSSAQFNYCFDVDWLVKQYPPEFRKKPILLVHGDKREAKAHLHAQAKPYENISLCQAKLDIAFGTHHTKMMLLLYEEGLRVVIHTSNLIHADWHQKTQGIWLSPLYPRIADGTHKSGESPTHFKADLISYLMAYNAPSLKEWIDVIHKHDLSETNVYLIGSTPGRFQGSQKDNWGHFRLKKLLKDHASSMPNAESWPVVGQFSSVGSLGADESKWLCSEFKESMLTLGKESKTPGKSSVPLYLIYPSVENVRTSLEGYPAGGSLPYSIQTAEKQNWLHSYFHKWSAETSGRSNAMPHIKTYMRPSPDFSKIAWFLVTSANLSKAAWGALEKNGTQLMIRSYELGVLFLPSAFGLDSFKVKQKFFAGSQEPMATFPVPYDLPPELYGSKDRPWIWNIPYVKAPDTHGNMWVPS
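Compounds were preincubated with Tdp1 (1 nM final) for 15 min at room temperature before substrate (15 nM final) started a 5 min reaction; beads (10 ug/ml final) were then added for 10 min before AlphaScreen detection.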
VDR inhibitor – blocks the human vitamin D receptor; VDR-SRC2-3 peptide fluorescence polarization, 2 h; Potency, µM, for the others: max response, negative = inhibition, usual class: inhibitors; 400,000 tested, 0.93% active
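Fluorescence polarization assay of small-molecule disruption of VDR binding to coregulator peptide SRC2-3. Compounds and controls pin-transferred, then read after 2 h incubation at ambient room temperature.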
PLK1 PBD inh – PLK1 (human) polo-box domain binding inhibition | P53350 | Plk1 PBD binding of FITC phosphopeptide, fluorescence polarization | Potency, µM, for inactives: max response, negative = inhibition, actives largely listed as inhibitors | 360,000 tested, 2.8% active | AID 720504; further: series mostly up to about 57 µM; nearly all actives have a fitted effect of over 65% in size
DT40 TDP1 CPT – growth inhibition of DT40 Tdp1-/-;hTDP1 cells with camptothecin (screen for TDP1 inhibitors). Potency, µM (highest dose often 46.2 µM), for inactives: top-dose activity change, negative = growth inhibition, hits mostly inhibitors. AID 686979. 420,000 tested, 12% active. chicken DT40 Tdp1-/-;hTDP1 cells + 20 nM CPT, ATP luminescence, 48 h; further: nearly all actives have a fitted effect of over 55% in size
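Cell growth measured by CellTiter-Glo luminescence after a minimum 48 h, 37 C compound exposure with 20 nM CPT in Tdp1-knockout DT40 cells stably expressing hTDP1, seeded 400/well; qHTS titration format.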
Active calls of the source: *; ? = inconclusive; . = no result shown; [ ] = dose if it differs, or a comment. The call rests on the fitted dose curve; in most records, active means well fitted curve in the direction sought with a large enough effect; inconclusive means small, poorly fitted or top-dose-only effect, or another doubt; inactive means no such curve, though single readings can be large; an effect the other way counts as inactive or inconclusive. On the % scale 0 is the no-effect control and ±100 the full control effect; potency means the concentration at half of the fitted maximal effect.

SMILES	DT40 TDP1 no CPT	KAT2A inh	TDP1 block	VDR inhibitor	PLK1 PBD inh	DT40 TDP1 CPT
O=C(c1ccco1)N1CCN(C(=O)c2ccco2)CC1	1%	.	.	.	-8%	10%
COc1ccccc1/C=N/NC(=O)c1ccc(-c2ccccc2)cc1	?	-5%	0%	6%	30µM*	21µM*
COc1ccc(N2CC(O)=C(c3nc4ccccc4s3)C2=N)cc1	-15%	-15%	2%	14%	-8%	-27%
N#Cc1c(Nc2ccccc2Cl)s[nH]c1=O	5.2µM*	?	9%	?	?	15µM*
CCOC(=O)[C@]12CCCC=C1N(Cc1ccc(Cl)cc1Cl)C(=O)[C@H](CC(=O)N1CCC(c3ccccc3)CC1)C2	18µM*	.	.	.	-6%	16µM*
O=c1c2ccccc2nc(SCc2ccccc2)n1Cc1ccco1	?	-11%	-5%	-5%	-10%	-23%
CCc1cccc(NC(=O)C2CCCN2S(=O)(=O)c2ccc3c(c2)CC(C)N3C(C)=O)c1 (centres undefined)	12µM*	-6%	.	-5%	-2%	?
CCc1nc2c(OCCC3CCCCC3)cccn2c1N(C)C(=O)c1ccncc1	15µM*	.	.	.	-7%	16µM*
CC(C)n1nc(C(=O)Nc2cccc(S(=O)(=O)N3CCCCC3)c2)c2ccccc2c1=O	-28%	-4%	-1%	-2%	-3%	13µM*
COc1ccc(N2CCN(C(=O)c3cc(-c4cccs4)nc4ccccc34)CC2)cc1	?	-8%	5%	-3%	-8%	?
CC(=O)N[C@@H]([C@@H](O)[C@H](O)[C@H](O)CO)[C@@H](O)CC(=O)C(=O)O	-1%	.	.	.	.	15%
Cc1cccc(Nc2nnc(-n3nc(C)cc3C)c3ccccc23)c1	-3%	-12%	2%	19%	.	-23%
O=C(NCc1ccco1)C(c1cccs1)N(Cc1ccccc1)C(=O)Cn1nnc2ccccc21 (centres undefined)	?	-3%	7%	-12%	0%	?
COC(=O)c1ccccc1NC(=O)NCCc1ccc(OC)c(OC)c1	?	1%	-4%	-20%	-24%	-10%
Cc1cccc(C)c1NC(=O)C(c1ccnc2ccccc12)N1CCN(CCN(C)C)CC1 (centres undefined)	5.2µM*	.	.	.	-8%	4.6µM*
CCOC(=O)C(c1ccccc1)C(Nc1ccc(F)cc1)c1ccccn1 (centres undefined)	18µM*	0%	-4%	1%	-2%	?
CC(C)[n+]1ccn(C2=C([O-])c3ccccc3C(=O)/C2=N\S(=O)(=O)c2ccccc2)c1	18µM*	-5%	8%	8%	-9%	?
COc1ccc(NC(=O)CC2C(=O)N(c3cccc(OC)c3)C(=O)N2CCC2=CCCCC2)cc1 (centres undefined)	23µM*	-12%	-6%	-10%	.	?
CCn1c(=O)cc(OCC(=O)N(C)c2cc(Cl)ccc2C)c2ccccc21	23µM*	-3%	-3%	?	.	21µM*
COC(=O)CNC(c1ccccc1)c1cc(Br)ccc1NC(=O)c1cc(OC)c(OC)c(OC)c1 (centres undefined)	7.3µM*	-17%	1%[12.3 µM]	-20%	.	16µM*
CCC(=O)N1CCc2cc(Br)cc(S(=O)(=O)N3CCCC(C(=O)Nc4ccc(OC)c(Cl)c4)C3)c21 (centres undefined)	?	-7%	0%	-12%	.	-15%
CCCCNC(=O)Cn1c(=O)oc2cc(S(=O)(=O)N3CC(C)CC(C)C3)ccc21 (centres undefined)	?	-7%	0%	-3%	-4%	12µM*
CCCCNc1c(-c2cccnc2)nc2nc(C)cc(C)n12	12µM*	.	.	.	2%	?
COc1ccc(Cc2noc(CN3CCN(Cc4cccc(Cl)c4)CC3)n2)cc1OC	10µM*	-24%	.	15%	0%	?
CN1CCc2c(sc(NC(=O)c3ccc(S(=O)(=O)N4CCCCCC4)cc3)c2C(N)=O)C1	12µM*	-3%	2%	-13%	13%	18µM*
SMILES	DT40 TDP1 no CPT	KAT2A inh	TDP1 block	VDR inhibitor	PLK1 PBD inh	DT40 TDP1 CPT
CC(C)(C)NC(=O)C1Cc2ccccc2CN1 (centres undefined)	-6%	-8%	6%	-1%	-1%	-9%
CCOC(=O)c1ccc(S(=O)(=O)NCC(c2ccc(N(C)C)cc2)c2c[nH]c3ccccc23)cc1 (centres undefined)	?	-13%	6%	-4%	-3%	?
Oc1ccccc1CN1CCCC(N2CCN(c3cccc(C(F)(F)F)c3)CC2)C1 (centres undefined)	?	-2%	.	-20%	-1%	18µM*
C/C=C(/CC[C@@H](C)[C@H]1CCC2C3=CC[C@H]4[C@H](C)[C@@H](O)CC[C@]4(C)C3CC[C@@]21C)C(C)C (some centres undefined)	.	?	-7%	?	.	.
CCCOc1c(Br)cc(C(=O)OCc2cc(=O)n3ccsc3n2)cc1OC	10µM*	.	.	-10%	-11%	5.8µM*
CCOC(=O)c1cnc(SC)nc1Oc1cccc(NC(=O)c2ccc(C)cc2)c1	15µM*	-4%	-3%	-1%	3%	?
